# Source: PubChem BioAssay
# Activity calls are given as the source filed them.
# Legend:
# Albumin (Bos taurus) = Albumin (Bos taurus) (UniProt P02769); assay: bovine serum albumin binders on microarray, profiling panel, artefact control for SMM control protein annotation, biochemical, small-molecule microarray, Alexa647 label, 635/667 nm fluorescence (AID 1118); conditions: BSA-A647 binding, fluorescence 635 nm, higher = more signal;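 note: score merges 667 nm emission intensity and signal-to-noise per printed compound spot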
# Chain of Albumin (Bos taurus) (P02769 whole entry, looked up): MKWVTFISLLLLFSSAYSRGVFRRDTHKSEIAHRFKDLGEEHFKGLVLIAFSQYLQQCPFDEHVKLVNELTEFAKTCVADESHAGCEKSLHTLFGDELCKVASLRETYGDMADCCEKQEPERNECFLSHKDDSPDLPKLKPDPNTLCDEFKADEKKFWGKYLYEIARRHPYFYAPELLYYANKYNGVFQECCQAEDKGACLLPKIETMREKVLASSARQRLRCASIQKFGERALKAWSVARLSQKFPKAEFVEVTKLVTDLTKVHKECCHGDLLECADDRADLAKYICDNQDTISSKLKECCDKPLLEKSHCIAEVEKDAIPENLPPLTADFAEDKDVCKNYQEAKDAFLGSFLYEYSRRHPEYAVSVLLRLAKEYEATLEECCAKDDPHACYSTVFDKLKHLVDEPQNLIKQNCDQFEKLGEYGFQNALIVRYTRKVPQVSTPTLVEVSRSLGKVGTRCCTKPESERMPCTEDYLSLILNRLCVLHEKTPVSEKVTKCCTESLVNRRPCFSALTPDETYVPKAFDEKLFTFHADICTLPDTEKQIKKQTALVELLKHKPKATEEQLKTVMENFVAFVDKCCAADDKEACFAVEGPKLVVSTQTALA
# [1] = small-molecule microarray binders of probe aXIP, primary screen, biochemical, NeuroSMM set, 635/667 nm fluorescence (AID 1119); conditions: higher = more signal, called active from +8 up or from −8 down;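 note: probe is the protein aXip251-270 applied at 1 µg/mL to compound-printed slides; binding of probe to printed compounds measured as 667 nm fluorescence plus signal to noise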
# [2] = small-molecule binders of probe aNOTCH3, primary screen, biochemical, small-molecule microarray, 635/667 nm fluorescence (AID 1120); conditions: higher = more signal;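 note: probe is a biotin-tagged antibody raised against NOTCH3 rather than NOTCH3 protein; score merges spot fluorescence near 667 nm with spot signal to noise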
# [3] = small-molecule binders of probe aNOTCH2, primary screen, biochemical, small-molecule microarray, 635/667 nm fluorescence (AID 1121); conditions: higher = more signal;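 note: score merges feature fluorescence read at 667 nm with its signal to noise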
# [4] = target: Carbonic anhydrase 2 (Homo sapiens) (UniProt P00918); assay: CAII small-molecule binders, profiling panel, biochemical, small-molecule microarray, Alexa647-labelled CAII (AID 1122); conditions: CAII-A647 binding fluorescence, higher = more signal
# [5] = COS7 lysate on small-molecule microarray, probe aHis, 635 nm (AID 1123); conditions: COS7 cell lysate, fluorescence, higher = more signal;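 note: z-score combines 667nm fluorescence intensity with signal-to-noise per printed compound spot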
# [6] = compound binding in COS7 lysate, probe aLAP1, primary screen, cell lysate, small-molecule microarray (AID 1124); conditions: probe aLAP1, fluorescence, higher = more signal;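 note: lysate comes from COS7 cells expressing LAP1 and is applied at 0.3 µg/mL; score merges spot fluorescence near 667 nm with signal-to-noise over triplicate slides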
# Sam68 (KHDRBS1) = assay: Sam68 small-molecule binders, primary screen, biochemical, small-molecule microarray, 635 nm fluorescence (AID 1125); conditions: small-molecule microarray binding, higher = more signal;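 note: score merges 667 nm channel intensity with signal to noise over triplicate slides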
# [7] = system: Chordin-like protein 2 (CHRDL2); assay: CHRDL2 small-molecule binders, primary screen, biochemical, small-molecule microarray, 635 nm fluorescence (AID 1126); conditions: small-molecule microarray binding, fluorescence 635 nm; higher = more signal;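 note: printed compound slides probed with Chrdl2 protein at 4 µg/mL for 1 h at 4 C; score merges 667 nm emission intensity with signal to noise over three replicate slides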
# [8] = target: Concanavalin-A (Canavalia ensiformis) (UniProt P02866); assay: ConA small-molecule binders, primary screen, artefact control for SMM control protein annotation, biochemical, small-molecule microarray, Alexa647 label, 635 nm (AID 1127); conditions: ConA-A647 binding fluorescence, higher = more signal;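 note: z combines 667 nm emission intensity with signal-to-noise across three replicate slides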
# Chain of Concanavalin-A (Canavalia ensiformis) (P02866 whole entry, looked up): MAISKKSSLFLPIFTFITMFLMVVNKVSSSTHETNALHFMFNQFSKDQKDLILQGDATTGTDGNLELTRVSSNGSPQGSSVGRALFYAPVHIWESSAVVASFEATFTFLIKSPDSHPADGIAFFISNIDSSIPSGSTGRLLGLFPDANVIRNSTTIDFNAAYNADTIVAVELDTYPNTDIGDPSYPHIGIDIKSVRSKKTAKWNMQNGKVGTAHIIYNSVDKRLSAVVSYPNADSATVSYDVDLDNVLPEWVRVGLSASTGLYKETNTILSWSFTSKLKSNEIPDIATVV
# [9] = anti-His antibody binders, primary screen, artefact control for SMM control protein annotation, biochemical, small-molecule microarray, 635 nm fluorescence (AID 1128); conditions: anti-His Alexa647 antibody binding, higher = more signal;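 note: score merges feature fluorescence with signal-to-noise for each printed compound spot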
# [10] = system: Human papillomavirus type 1a E7 protein (residues 1-88); assay: HPV1a E7 small-molecule binders, primary screen, biochemical, small-molecule microarray, residues 1-88, 635 nm (AID 1129); conditions: small-molecule microarray binding, fluorescence 635 nm; higher = more signal
# [11] = target: Focal adhesion kinase 1 (Homo sapiens) (UniProt Q05397); assay: small-molecule microarray binders of FAK, primary screen, biochemical, 635/667 nm fluorescence, BSA, DTT (AID 1130); conditions: PTK2 binding, 635 nm fluorescence, higher = more signal;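 note: composite of spot emission at 667 nm and signal to noise over triplicate slides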
# Chain of Focal adhesion kinase 1 (Homo sapiens) (Q05397 whole entry, looked up): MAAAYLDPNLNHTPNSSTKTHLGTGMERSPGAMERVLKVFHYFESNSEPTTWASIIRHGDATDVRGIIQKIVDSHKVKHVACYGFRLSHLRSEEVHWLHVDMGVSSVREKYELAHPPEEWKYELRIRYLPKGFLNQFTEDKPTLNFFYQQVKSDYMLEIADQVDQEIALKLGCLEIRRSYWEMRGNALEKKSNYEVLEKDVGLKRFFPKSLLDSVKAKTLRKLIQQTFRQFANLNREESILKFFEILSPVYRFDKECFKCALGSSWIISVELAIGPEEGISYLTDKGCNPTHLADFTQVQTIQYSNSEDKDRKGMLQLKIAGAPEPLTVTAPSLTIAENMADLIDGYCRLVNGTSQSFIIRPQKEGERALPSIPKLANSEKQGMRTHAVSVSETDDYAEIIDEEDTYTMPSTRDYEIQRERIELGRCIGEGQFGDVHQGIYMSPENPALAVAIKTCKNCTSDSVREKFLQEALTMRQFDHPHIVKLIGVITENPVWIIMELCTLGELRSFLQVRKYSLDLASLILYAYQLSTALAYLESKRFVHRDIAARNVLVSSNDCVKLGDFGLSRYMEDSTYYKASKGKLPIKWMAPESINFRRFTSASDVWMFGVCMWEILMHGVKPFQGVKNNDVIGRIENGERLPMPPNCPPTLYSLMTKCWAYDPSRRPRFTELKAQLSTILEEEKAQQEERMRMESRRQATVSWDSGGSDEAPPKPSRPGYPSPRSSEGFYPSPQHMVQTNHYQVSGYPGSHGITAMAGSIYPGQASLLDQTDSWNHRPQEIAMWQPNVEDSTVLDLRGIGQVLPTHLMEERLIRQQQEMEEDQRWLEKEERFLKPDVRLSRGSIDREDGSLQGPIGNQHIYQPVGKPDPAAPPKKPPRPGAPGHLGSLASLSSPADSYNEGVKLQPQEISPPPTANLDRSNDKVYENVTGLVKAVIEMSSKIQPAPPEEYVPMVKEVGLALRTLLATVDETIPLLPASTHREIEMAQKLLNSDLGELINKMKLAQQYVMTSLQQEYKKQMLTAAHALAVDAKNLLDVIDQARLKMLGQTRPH
# [12] = system: Fibrinogen (Alexa647-labelled); assay: fibrinogen binders on compound microarrays, profiling panel, artefact control for SMM control-protein annotation, biochemical, small-molecule microarray, 635/667 nm fluorescence (AID 1131); conditions: fibrinogen-A647 binding fluorescence, higher = more signal;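 note: z-score merges 667 nm fluorescence with per-spot signal-to-noise over triplicate slides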
# [13] = target: Follistatin (Homo sapiens) (UniProt P19883); assay: follistatin binders on small-molecule microarrays, primary screen, biochemical, small-molecule microarray, 635/667 nm fluorescence (AID 1132); conditions: FST binding, 635 nm fluorescence, higher = more signal
# Chain of Follistatin (Homo sapiens) (P19883 whole entry, looked up): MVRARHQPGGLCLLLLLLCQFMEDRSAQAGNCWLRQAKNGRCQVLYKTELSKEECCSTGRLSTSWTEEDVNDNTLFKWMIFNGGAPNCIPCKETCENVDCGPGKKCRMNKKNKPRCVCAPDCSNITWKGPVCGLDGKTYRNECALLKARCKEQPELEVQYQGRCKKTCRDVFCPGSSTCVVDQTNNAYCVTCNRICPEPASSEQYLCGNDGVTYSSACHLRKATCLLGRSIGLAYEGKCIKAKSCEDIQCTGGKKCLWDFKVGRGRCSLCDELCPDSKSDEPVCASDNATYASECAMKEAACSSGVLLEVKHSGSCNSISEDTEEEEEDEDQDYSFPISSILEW
# [14] = target: Fibroblast growth factor 2 (Homo sapiens) (UniProt P09038); assay: FGF2 binders on small-molecule microarrays, primary screen, biochemical, small-molecule microarray, 635/667 nm fluorescence (AID 1133); conditions: small-molecule microarray binding, FGF2, fluorescence 635/667; higher = more signal
# Chain of Fibroblast growth factor 2 (Homo sapiens) (P09038 whole entry, looked up): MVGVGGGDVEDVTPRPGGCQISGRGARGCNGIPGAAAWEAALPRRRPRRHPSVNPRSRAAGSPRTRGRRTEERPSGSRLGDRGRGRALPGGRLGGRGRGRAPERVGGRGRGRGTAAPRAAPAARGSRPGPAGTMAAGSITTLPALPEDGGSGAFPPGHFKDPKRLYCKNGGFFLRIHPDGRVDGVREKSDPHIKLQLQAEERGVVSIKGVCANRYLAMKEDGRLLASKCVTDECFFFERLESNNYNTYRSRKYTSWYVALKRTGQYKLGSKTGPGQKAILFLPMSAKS
# [15] = mitochondrial membrane potential change in A549 cells, profiling panel, cell-based, JC-1 fluorescence, basal, 24 h, 100 nL (AID 1138); conditions: higher = more signal;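 note: A549 lung adenocarcinoma cells under basal conditions with no added stimulus; test concentration not given here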
# Lefty1 = Lefty1 binders on small-molecule microarrays, primary screen, biochemical, small-molecule microarray, 635/667 nm fluorescence (AID 1139); conditions: small-molecule microarray binding, fluorescence 635/667; higher = more signal
# [16] = system: wheat germ agglutinin (Triticum aestivum), Alexa647-labelled; assay: wheat germ agglutinin binders on compound microarrays, profiling panel, artefact control for SMM control-protein annotation, biochemical, small-molecule microarray, 635/667 nm fluorescence (AID 1140); conditions: WGA-A647 binding, 635 nm fluorescence, higher = more signal;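 note: score merges 667 nm feature emission with signal to noise over triplicate slides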
# [17] = target: Luciferin 4-monooxygenase (Photinus pyralis) (UniProt P08659); assay: firefly luciferase enzyme inhibitors, primary screen, biochemical, luminescence, purified enzyme, 2006 set (AID 1141); conditions: SteadyGlo luminescence, 30 min, higher = more signal, called active from +8 up or from −8 down;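 note: cell-free assay with purified firefly luciferase at 100 ng per well in PBS; test concentration not given here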
# Chain of Luciferin 4-monooxygenase (Photinus pyralis) (P08659 whole entry, looked up): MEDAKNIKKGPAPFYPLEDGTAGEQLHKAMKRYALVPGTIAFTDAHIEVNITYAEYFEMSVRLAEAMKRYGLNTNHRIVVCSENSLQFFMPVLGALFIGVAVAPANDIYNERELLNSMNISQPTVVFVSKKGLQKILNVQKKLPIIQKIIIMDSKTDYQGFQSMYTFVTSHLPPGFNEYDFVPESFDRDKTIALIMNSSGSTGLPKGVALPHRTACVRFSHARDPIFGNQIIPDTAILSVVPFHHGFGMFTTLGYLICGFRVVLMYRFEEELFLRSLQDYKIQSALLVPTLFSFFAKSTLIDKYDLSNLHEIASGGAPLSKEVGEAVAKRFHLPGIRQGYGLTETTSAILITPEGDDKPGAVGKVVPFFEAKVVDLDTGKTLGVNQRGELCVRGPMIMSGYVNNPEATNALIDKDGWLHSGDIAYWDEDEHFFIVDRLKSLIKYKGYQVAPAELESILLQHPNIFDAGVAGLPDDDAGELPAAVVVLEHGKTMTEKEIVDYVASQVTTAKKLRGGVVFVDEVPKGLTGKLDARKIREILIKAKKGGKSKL
SMILES,composite z-score (Albumin (Bos taurus)),composite Z-score [1],composite z-score [2],composite z-score [3],composite z-score [4],composite z-score [5],composite z-score [6],composite z-score (Sam68 (KHDRBS1)),composite z-score [7],composite z-score [8],composite z-score [9],composite z-score [10],composite z-score [11],composite z-score [12],composite z-score [13],composite z-score [14],z-score [15],composite z-score (Lefty1),composite z-score [16],z-score [17]
CCOC(=O)C[C@H]1[C@H](OC(=O)c2ccc(-c3ccccc3)cc2)[C@@H](NC(=O)C2CCCCC2)c2cc(OCCCO)ccc2N1C(=O)c1ccc2ccccc2n1,0.821,-0.0871 (inactive),0.0179,0.0055,-0.252,0.915,0.243,1.3,-0.625,0.814,0.549,1.14,0.347,0.433,0.349,-0.243,1.14,0.0309,0.388,-0.784 (inactive)
COCCOC(=O)N1C(=O)[C@@]2(c3ccccc31)[C@H](C(=O)Nc1nc3ccccc3s1)[C@H]1C(=O)O[C@H](c3ccccc3)[C@H](c3ccccc3)N1[C@@H]2c1ccc(O)cc1,0.794,-0.706 (inactive),0.288,-0.0551,0.435,0.903,0.418,1.3,0.318,1.21,1.68,1.2,0.261,0.976,1.32,1.06,-2.31,0.983,1.16,-2.88 (inactive)
COCCOC(=O)N1C(=O)[C@@]2(c3cc(C#CC4(O)CCCCCC4)ccc31)[C@H](C(=O)NC[C@H](O)c1ccccc1)[C@H]1C(=O)O[C@H](c3ccccc3)[C@H](c3ccccc3)N1[C@@H]2c1ccccc1OCCO,-0.383,1.51 (inactive),0.0596,-0.0956,0.668,1.04,-0.0189,1.32,0.405,1.14,0.67,1.16,0.714,0.873,1.28,1.56,-0.88,1.4,0.791,-1.81 (inactive)
C=C(C(=O)CC[C@@H](OC(C)=O)c1ccccc1OCCO)C(C)C,-0.952,0.222 (inactive),-0.0647,-0.167,0.664,-0.152,-0.0507,-0.247,-0.38,-0.779,0.138,-1.28,-0.485,-0.314,0.164,0.398,1.29,0.342,-0.242,-1.35 (inactive)
CC(C)NC(=O)[C@@H]1c2ccccc2C(=O)N(Cc2cc(F)cc(C(F)(F)F)c2)[C@H]1c1ccc(CO)cc1,-0.448,0.115 (inactive),-0.402,-0.111,0.741,1.34,-0.126,-0.096,-0.556,-0.94,-0.905,-0.194,0.434,-1.41,-1.12,-0.612,2.84,-1.89,-1.21,-0.758 (inactive)
Cc1ccc(S[C@]2(C(=O)NC3CC3)CC(=O)N(Cc3ccccc3C(F)(F)F)[C@@H]2c2ccc(CO)cc2I)cc1,-1.2,-0.275 (inactive),-0.0311,-0.0708,0.653,0.898,0.417,0.547,-0.229,-0.387,-1.01,0.303,-0.0823,-0.763,1.25,0.0123,1.57,-0.258,0.74,-1.15 (inactive)
C#CCN1C(C(=O)OCC)OC[C@H]1c1ccccc1 (stereo not given in full),-0.0202,0.369 (inactive),-0.128,-0.0861,-0.0406,4.71,0.847,0.487,0.602,0.303,0.264,-0.334,5.01,0.559,0.552,0.469,0.833,0.732,0.299,-0.547 (inactive)
COc1ccc(C#Cc2ccc3c(c2)[C@]2(C(=O)N3)[C@H](c3ccc(O)cc3)N3[C@H](c4ccccc4)[C@H](c4ccccc4)OC(=O)[C@H]3[C@@H]2C(N)=O)cc1,-0.524,1.08 (inactive),-0.299,-0.147,0.662,1.25,0.0742,0.278,-1.54,-0.211,2.17,-0.0669,0.627,-0.063,-0.482,-0.617,-1.59,-0.9,-0.0907,-1.44 (inactive)
C=CCNC(=O)[C@@H]1[C@H]2C(=O)O[C@H](c3ccccc3)[C@H](c3ccccc3)N2[C@H](c2ccc(O)cc2)[C@@]12C(=O)N(C(=O)OCCOC)c1ccc(C#Cc3ccc(OC)cc3)cc12,-0.0706,0.574 (inactive),0.13,0.0406,0.484,1.46,0.478,1.32,0.455,1.12,0.539,1.13,1.68,0.8,0.949,0.915,-0.0671,0.544,1.06,-1.23 (inactive)
C[N+](C)(C)CCCCNC(=O)[C@@H]1C[C@@H]2C(=O)NCC(=O)N2[C@@H]1c1cccc(OCCO)c1,-0.656,0.617 (inactive),0.0297,-0.19,0.434,2.15,1.27,0.781,1.29,1.14,2.59,1.15,-0.421,0.78,1.49,1.94,1.87,1.6,1.02,-1.9 (inactive)
C=CC[C@]1(C(=O)N(C)C)N=C(c2ccc(OCCCO)cc2)O[C@H]1c1ccccc1CN=[N+]=[N-],0.79,0.328 (inactive),-0.014,0.0111,0.548,2.11,0.79,1.04,-0.474,1.11,1.84,1.23,0.418,0.415,1.27,0.521,2.49,-0.168,0.757,-1.12 (inactive)
